Vaccinia Venus = qHTS for Stage-Specific Inhibitors of Vaccinia Orthopoxvirus: Venus Reporter Primary qHTS | Vaccinia virus Venus reporter expression, fluorescence | Potency, µM (doses to about 36.5 µM), most hits filed as inhibitors | hit rate 0.46% among 330,000 | AID 720580, 2013; calls by dose curve; tested in A549 cells; also: nearly all actives have a fitted effect of over 30% in size
HCV inh = qHTS Assay for Inhibitors of Hepatitis C Virus (HCV) | AID 651820, 2012 | Potency, µM (top dose mostly 41.8 µM), actives largely listed as inhibitors | Huh7.5.1 HCVcc-Cre infection, luciferase reporter, 44 h | hit rate 3.4% among 340,000; active = well fitted inhibition curve with a large enough effect; inconclusive = small, poorly fitted or top-dose-only effect, or another doubt; inactive = no such curve, though single readings can be large or run the other way
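Reporter virus HCVcc-Cre (~0.5 moi) infects cells exposed to compound; seeding density 1,000 cells/well with 4 h settling beforehand. Luminescence, 15 sec read, taken 44 h post-infection following a 15 min RT substrate incubation.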
Vaccinia mCherry = qHTS for Stage-Specific Inhibitors of Vaccinia Orthopoxvirus: mCherry Reporter Primary qHTS; hit rate 0.63% among 310,000; AID 720579, 2013; Vaccinia virus mCherry reporter infection, fluorescence; Potency, µM (titrated, usually from 36.5 µM), usual class: inhibitors; calls by dose curve; tested in A549 cells; also: nearly all actives have a fitted effect of over 35% in size
Each line names hits and unclear results; the compound was inactive in the other large screens. An excerpt weighted towards active compounds, which were near 3.3% of everything screened.

CCCC(=O)N(C1CC(C)C(C#N)(C#N)C1(C#N)C#N)N(C)C (stereo not drawn)	HCV inh inconclusive
Cc1c(C(=O)N2CCN(C)CC2)sc2ncnc(NCC3(c4ccccc4)CCOCC3)c12	none (no result: HCV inh)
CC(=O)N(C1=C(Cl)C(=O)c2ccccc2C1=O)C1CCCCC1	Vaccinia Venus inconclusive, HCV inh 7.94µM, Vaccinia mCherry inconclusive
C(=Nc1ccc2ccccc2n1)c1ccccn1	none (no result: HCV inh)
COc1ccccc1CN1CC(C(=O)N2CCOCC2)CCC1=O (stereo not drawn)	none (no result: Vaccinia Venus, Vaccinia mCherry)
CC1(C)CCC(=NNC(N)=S)CC1	Vaccinia Venus inconclusive, Vaccinia mCherry 11µM
CCN1CCN(c2nc(NCCO)c3ccccc3n2)CC1	none (no result: Vaccinia Venus, Vaccinia mCherry)
COc1cccc(CNC(=O)c2c(OC)cc(=O)n3c2CCN(C(=O)C2=C(C)OCCO2)CC3)c1	none (no result: HCV inh)
c1ccc(CCCN2CCN(CCOC(c3ccccc3)c3ccccc3)CC2)cc1	Vaccinia Venus inconclusive, HCV inh 7.9µM, Vaccinia mCherry inconclusive
N=c1c2c(ncn1CCCO)Oc1c(ccc3ccccc13)C2c1ccccc1 (stereo not drawn)	HCV inh 11.2µM (no result: Vaccinia Venus, Vaccinia mCherry)
CCOc1ccc(CNC(=O)c2ccc(Sc3ccc(Cl)cc3)c(NC(C)=O)c2)cc1	Vaccinia Venus inconclusive, Vaccinia mCherry inconclusive
Cc1ccc2[nH]nc(C(=O)N3CCOc4ccc(CN5CCc6sccc6C5)cc4C3)c2c1	Vaccinia mCherry 12.6µM (no result: HCV inh)
C/C(=N\NC1=NCCN1)c1ccc(N)c([N+](=O)[O-])c1	HCV inh inconclusive
CC(NC(=O)CCCCCNC(=O)N1CCn2c1nc1ccccc12)c1ccccc1 (stereo not drawn)	none (no result: Vaccinia Venus, Vaccinia mCherry)
CC(C)n1nccc1N(Cc1ccc(Br)cc1)S(=O)(=O)c1ccccc1	none
CCN(c1ccccc1)S(=O)(=O)c1ccc(NC(=O)c2cc(=O)c3cc(C)c(C)cc3o2)cc1	none (no result: HCV inh)
COc1ccc(NC(=O)C(=O)NCC(=O)Nc2cc(OC)ccc2OC)cc1	none
COc1ccc(N(Cc2cc3cc(C)ccc3[nH]c2=O)C(C)=O)cc1	none (no result: Vaccinia Venus, Vaccinia mCherry)
COc1ccc(Nc2nc(N3CCCC3)nc3ccccc23)c(OC)c1	Vaccinia Venus 11µM, HCV inh 3.2µM, Vaccinia mCherry inconclusive
COc1ccc(C(=O)/C=C/c2ccccc2OC)c(OC(=O)c2ccc([N+](=O)[O-])cc2)c1	HCV inh 13µM, Vaccinia mCherry inconclusive
S=C(NCCc1ccccc1)Nc1ccc(Nc2ccccc2)cc1	HCV inh 11µM
Cc1ccc(NS(=O)(=O)c2cc([N+](=O)[O-])ccc2NNC(=S)Nc2cc(C)ccc2C)c(C)c1	HCV inh 11µM
COc1ccc(/C=C2\Sc3ccc(C(=O)NCc4cccnc4)cc3N(C)C2=O)cc1OC	HCV inh 8.91µM
O=C(c1ccc(C(F)(F)F)cc1)N1CCC(=O)N([C@H](COCc2ccc(Cl)cc2)Cc2ccccc2)CC1	none (no result: HCV inh)
O=C(Cc1cccc(NC(=O)C2CCCN(C(=O)CCc3ccccc3)C2)c1)Nc1cccc(C(=O)N2CCOCC2)c1 (stereo not drawn)	HCV inh inconclusive
CCOc1ccccc1NC(=O)C1CCN(S(=O)(=O)c2cc(Br)cc3c2N(C(C)=O)CC3)CC1	none (no result: HCV inh)
CC1(C)CC(=O)c2cc(OCC(=O)NCCCN3CCN(c4ccc(F)cc4)CC3)ccc2O1	HCV inh 10µM (no result: Vaccinia Venus, Vaccinia mCherry)
Cc1cc(Cl)ccc1NC(=S)NCCCO	none
CCN(CC)CCOC(=O)c1ccc(NC(=O)Cn2ncc3c([nH]c4ccc(C)cc43)c2=O)cc1	none (no result: HCV inh)
O=C(NCCCN1CCN(CCCNC(=O)c2ccc(F)cc2)CC1)c1ccc(F)cc1	HCV inh inconclusive
CCOc1ccccc1N(C)C(=O)c1cc2c(=O)n(CC)c3ccccc3c2s1	HCV inh 2µM (no result: Vaccinia Venus, Vaccinia mCherry)
Cc1oc2cc(O)cc(C)c2c(=O)c1-c1cnn(-c2ccccc2)c1	Vaccinia Venus inconclusive, HCV inh 8.91µM
Cc1ccccc1CSCC(=O)Nc1ccccc1Br	none (no result: Vaccinia Venus, Vaccinia mCherry)
CCOC(CNCc1cc(C)c2[nH]c3ccccc3c2c1C)OCC	Vaccinia Venus inconclusive, HCV inh 1.78µM, Vaccinia mCherry inconclusive
COc1ccc(S(=O)(=O)N2CCN(c3cc(-c4ccccc4)nc4ncnn34)CC2)cc1	HCV inh 10µM (no result: Vaccinia Venus, Vaccinia mCherry)
Cc1ccc2cc(CNC(C)c3cccc4ccccc34)c(N3CCC(O)CC3)nc2c1 (stereo not drawn)	none (no result: HCV inh)
COc1ccc(-c2c(-c3cc(OC)cc(OC)c3)sc3ccc(OC)cc23)cc1	none
CC(=O)OCC(=O)[C@@]1(O)CCC2C3CCC4=CC(=O)CC[C@]4(C)C3C(O)C[C@]21C (stereo partly drawn)	none (no result: HCV inh)
CC(=O)Nc1nc(C)c(Oc2ccc(C)cc2)c(=O)[nH]1	none
CC(=O)N(c1ccccc1C)C1CCCC1	none
COc1ccc(-c2nc(CSCC(=O)N3CCN(c4cccc(C)c4)C(C)C3)c(C)o2)cc1OC (stereo not drawn)	HCV inh 10µM
COc1cc(/C=C(/C#N)c2nc3ccccc3[nH]2)ccc1Oc1ncccc1[N+](=O)[O-]	HCV inh 2.51µM, Vaccinia mCherry inconclusive
Cc1cc(S(=O)(=O)Nc2cccnc2)c(C)s1	none
CCCCCCOc1ccc(/C(C)=N/NC2=NCCN2)cc1[N+](=O)[O-]	HCV inh 32µM (no result: Vaccinia Venus, Vaccinia mCherry)
NC(=O)c1cc([N+](=O)[O-])ccc1NCCc1ccccc1	HCV inh 11µM (no result: Vaccinia Venus, Vaccinia mCherry)
O=C(Nc1cccc2ncccc12)c1ccc([N+](=O)[O-])o1	Vaccinia Venus inconclusive, HCV inh 25.1µM, Vaccinia mCherry inconclusive
O=C(Nc1nnc(CC2=CCCCC2)s1)c1cccs1	none
C(=N\Nc1nc2ccccc2[nH]1)/c1cccc2cccnc12	HCV inh 3.98µM (no result: Vaccinia Venus, Vaccinia mCherry)
Clc1cccc(Cl)c1Cn1cnc2c(N3CCCCCC3)ncnc21	HCV inh inconclusive
CCN(CC)c1ccc(-c2nc3cnccc3n2C)cc1	HCV inh 11µM (no result: Vaccinia mCherry)
CN1C(=O)/C(=C/c2cccc(Cl)c2)Sc2ccc(C(=O)NCc3cccnc3)cc21	HCV inh 10µM (no result: Vaccinia Venus, Vaccinia mCherry)
O=C(NCCO)c1ccc2nc(-c3ccco3)c(-c3ccco3)nc2c1	none
O=C(NC(Cc1c[nH]c2ccccc12)C(=O)Nc1ccc(F)c([N+](=O)[O-])c1)c1cccs1 (stereo not drawn)	HCV inh inconclusive, Vaccinia mCherry 2.51µM
C=CCOCCn1[nH]c2ccccc2c1=O	none
CCOc1ccc(CC(=O)NNC(=O)/C=C/C(=O)O)cc1	none
Fc1cccc(NC(=S)NCCc2ccccc2)c1	none
COc1cccc(CNC(=O)Cn2ncc3c4ccccc4n(Cc4ccccc4)c3c2=O)c1	none (no result: HCV inh)
O=C1CC(C(F)(F)F)=NN1	none
CN(C)CCCNC(=S)Nc1ccc(Oc2ccccc2)cc1	HCV inh inconclusive
Cc1oc(-c2cccc(Br)c2)nc1CSc1nc2ncccc2[nH]1	none (no result: HCV inh)
COCCNc1nc(N)c([N+](=O)[O-])c(NC2CCCCC2)n1	HCV inh inconclusive
C=CCn1c(C)cc(C(=O)CSc2nc3ccccc3c(=O)[nH]2)c1C	Vaccinia Venus inconclusive, Vaccinia mCherry inconclusive
COC(=O)C1=C(C)NC(=O)CC1c1ccc(C(=O)OC)cc1 (stereo not drawn)	none (no result: Vaccinia mCherry)
O=S(=O)(Nc1ccc(NS(=O)(=O)c2ccccc2)cc1)c1ccccc1	none (no result: HCV inh)
CCc1ccc(CNC(=O)c2ccc3nc(SCc4ccc(F)cc4)n(C)c3c2)cc1	none (no result: HCV inh)
c1ccc(COCCN2CCN(CCOCc3ccccc3)CC2)cc1	none (no result: Vaccinia Venus, Vaccinia mCherry)
CN(C)S(=O)(=O)c1cccc(C(=O)NCCOC(=O)c2cc(F)c(F)cc2Cl)c1	none
CC(C)(O)C#Cc1ccc(C(=O)NCCN2Cc3ccccc3OC(c3ccccc3F)C2)o1 (stereo not drawn)	none (no result: HCV inh)
Cc1ccccc1NC(=O)c1ccc([N+](=O)[O-])o1	HCV inh inconclusive
